GoLoco inh red: qHTS Assay for Inhibitors of RGS12 GoLoco Motif Activity (Red Fluorophore); Guanine nucleotide-binding protein G(i) subunit alpha-1 (Homo sapiens), P63096; Gai1:RGS12 GoLoco peptide FP, rhodamine, 10 min; Potency, µM (highest dose often 61.6 µM), for the others: at the top dose activity, negative = inhibition, most hits filed as inhibitors; actives 0.44% (n = 230,000); AID 880, 2007; active = well fitted inhibition curve with a large enough effect, not every such curve was filed as active; inactive = no such curve, though single readings can be large or run the other way; note: potency is the fitted concentration of half-maximal effect; % is set by controls: 0 for no effect and ±100 for the full control effect; nearly all actives have a fitted effect of over 30% in size
TR SRC2 fluor cs: Total Fluorescence Counterscreen for Inhibitors of the Interaction of Thyroid Hormone Receptor and Steroid Receptor Coregulator 2. AID 1479, 2009. Potency, µM (highest dose often 106 µM), inactives show at the highest dose fluorescence change, negative = quenching. actives 0.29% (n = 280,000). TRb/SRC2 Texas Red total fluorescence interference; active = well fitted curve in either direction with a large enough effect; inconclusive = small, poorly fitted or top-dose-only effect; note: potency is the fitted concentration of half-maximal effect; % is set by controls: 0 for no effect and ±100 for the full control effect
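Human TRb ligand-binding domain at 0.6 uM with 20 nM Texas Red SRC2 peptide in Tris buffer containing 1 uM T3 and 5% DMSO, incubated with compound 5 h at ambient temperature. Total fluorescence (555/632 nm) calculated as parallel + 2 × perpendicular.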
CXXC DNA block: qHTS Fluorescence Polarization Assay for Inhibitors of MLL CXXC domain - DNA interaction | Potency, µM (titrated, usually from 115 µM), without a hit: at the highest dose activity change, negative = inhibition, usual class: inhibitors | actives 0.037% (n = 290,000) | MLL-CXXC / FITC-HOXA9 DNA fluorescence polarization | Histone-lysine N-methyltransferase 2A (Homo sapiens), Q03164; active = well fitted inhibition curve with a large enough effect in the polarisation, with a control signal flat, not every such curve was filed as active; inconclusive = small, poorly fitted or top-dose-only effect, or effect the other way, or a change in a side signal; inactive = no such curve, though single readings can be large or run the other way; the % refers to the polarisation; note: potency is the fitted concentration of half-maximal effect
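Fluorescence polarization: 7 uM MLL-CXXC (stock) preincubated 5 min with compounds, then 50 nM fluorescein-HOX-A9 DNA (stock) added; 30 min ambient. Buffer 50 mM Tris-HCl pH 7.5, 50 mM NaCl, 1 mM DTT, 0.05% BSA.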
TRb-SRC2 inh: qHTS for Inhibitors of the Interaction of Thyroid Hormone Receptor and Steroid Receptor Coregulator 2 | actives 0.065% (n = 280,000) | Potency, µM (doses to about 106 µM), for inactives: at the top dose activity change, negative = inhibition, usual class: inhibitors | TRbeta-SRC2 peptide binding, fluorescence polarization; receptor liganded with 1 µM T3; active = well fitted inhibition curve with a large enough effect; inconclusive = small, poorly fitted or top-dose-only effect, or effect the other way;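 note: potency is the fitted concentration of half-maximal effect; plate controls were bound peptide for no effect and peptide without receptor for full effect; nearly all actives have a fitted effect of over 50% in size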
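Assay buffer: 20 mM Tris-HCl, 100 mM NaCl, 10% glycerol, 1 mM EDTA, 0.01% NP-40, 1 mM DTT, 1 uM T3, 5% DMSO; TRb LBD 0.6 uM, Texas Red SRC2 20 nM; FP after 5 hr.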
Menin MLL FP TR: qHTS Assay for Inhibitors Targeting the Menin-MLL Interaction in MLL Related Leukemias: Competition With Texas Red Labeled MLL-derived Mutant Peptide; O00255; Menin + Texas Red MLL mutant peptide, fluorescence polarization; Potency, µM (highest dose often 61.6 µM), without a hit: at the top dose FP activity change, negative = inhibition, hits mostly inhibitors; actives 0.23% (n = 270,000); AID 1768, 2009; active = well fitted inhibition curve with a large enough effect in the polarisation, with a control signal flat, not every such curve was filed as active; inconclusive = small, poorly fitted or top-dose-only effect, or effect the other way, or a change in a side signal; inactive = no such curve, though single readings can be large or run the other way; the % refers to the polarisation; note: potency is the fitted concentration of half-maximal effect; % of control where 0% means no effect
Target sequence (O00255 whole entry, looked up): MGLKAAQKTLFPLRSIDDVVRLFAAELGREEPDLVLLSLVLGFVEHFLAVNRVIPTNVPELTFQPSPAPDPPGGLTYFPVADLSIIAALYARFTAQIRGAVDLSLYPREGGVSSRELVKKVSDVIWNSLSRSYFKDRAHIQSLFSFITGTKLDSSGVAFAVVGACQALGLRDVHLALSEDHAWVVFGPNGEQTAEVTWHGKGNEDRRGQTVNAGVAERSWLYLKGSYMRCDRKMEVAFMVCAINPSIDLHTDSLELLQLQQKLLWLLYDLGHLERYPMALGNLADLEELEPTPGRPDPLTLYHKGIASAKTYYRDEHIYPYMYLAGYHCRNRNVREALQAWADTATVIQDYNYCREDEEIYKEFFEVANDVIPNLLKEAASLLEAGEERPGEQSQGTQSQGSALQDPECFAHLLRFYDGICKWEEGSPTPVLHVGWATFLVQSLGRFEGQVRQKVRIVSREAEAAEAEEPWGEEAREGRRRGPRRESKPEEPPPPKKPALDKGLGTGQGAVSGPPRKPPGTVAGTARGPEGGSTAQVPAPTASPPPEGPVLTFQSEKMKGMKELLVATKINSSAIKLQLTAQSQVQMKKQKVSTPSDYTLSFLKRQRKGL
Menin-MLL FL inh: qHTS Assay for Inhibitors Targeting the Menin-MLL Interaction in MLL Related Leukemias: Competition With Fluorescein Labeled MLL-derived Peptide; Fluorescence polarization, fluorescein-MLL peptide displacement from menin; FP activity change, % at 61.4 µM; 290,000 tested, under 10 active; AID 1766, 2009; active = well fitted curve in the direction sought with a large enough effect in the polarisation, not every such curve was filed as active; inconclusive = small, poorly fitted or top-dose-only effect, or effect the other way, or a change in a side signal; inactive = no such curve, though single readings can be large or run the other way; the % refers to the polarisation; note: % of control where 0% means no effect
The depositor's hits bear a star; ! = not active in a repeat; [ ] = dose if it differs, or a comment. Hits are enriched below; roughly 0.5% of the tested compounds scored in any of these assays.

For NC1(C(=O)O)CCc2cc(P(=O)(O)O)ccc21 (centres undefined) the results were GoLoco inh red 6%, TR SRC2 fluor cs 1% and TRb-SRC2 inh 15%.
`CN=C1C=CC(=C(c2ccc(N(C)C)cc2)c2ccc(N(C)C)cc2)C=C1` gave CXXC DNA block -1%, Menin MLL FP TR inconclusive and Menin-MLL FL inh -6.
For Cc1ccc(/C=[N+](\[O-])c2ccc(N(C)C)cc2)c2nsnc12 the results were GoLoco inh red 6%, TR SRC2 fluor cs 40µM*[fluorescent], CXXC DNA block -3%, TRb-SRC2 inh 35µM*, Menin MLL FP TR inconclusive and Menin-MLL FL inh inconclusive.
Screening CCOC(=O)c1cc(CC)sc1NC(=O)COc1ccc2c(C)cc(=O)oc2c1 returned GoLoco inh red -3%, TR SRC2 fluor cs -1%, CXXC DNA block -2%, TRb-SRC2 inh 1%, Menin MLL FP TR -4% and Menin-MLL FL inh 2.
For CC[n+]1cc(-c2ccccc2)nc(N2CCOCC2)n1 the results were GoLoco inh red 7.1µM*, TR SRC2 fluor cs -1%, CXXC DNA block -3%, TRb-SRC2 inh 2%, Menin MLL FP TR -17% and Menin-MLL FL inh 2.
For Cc1ccc(C2CC(=O)Nc3cc4c(cc32)OCCO4)cc1 (centres undefined) the results were TR SRC2 fluor cs 0.05µM*[quencher] and TRb-SRC2 inh -17%[53 µM].
For CC(C)COCC(CN(Cc1ccccc1)c1ccccc1)N1CCCC1 (centres undefined) the results were GoLoco inh red 11µM*!, TR SRC2 fluor cs 0%, CXXC DNA block 8%, TRb-SRC2 inh -2%, Menin MLL FP TR inconclusive and Menin-MLL FL inh 3.
`N#CC1(C#N)COC23CCCCC2C1(C#N)C(=N)O3` (centres undefined) gave GoLoco inh red 0.89µM*, TR SRC2 fluor cs 7%, CXXC DNA block -20%, TRb-SRC2 inh -12%, Menin MLL FP TR 28µM* and Menin-MLL FL inh inconclusive.
`COCCNc1ncnc2ccc(-c3ccccc3C(F)(F)F)cc12` gave GoLoco inh red 13%, Menin MLL FP TR 0% and Menin-MLL FL inh 6.
For O=C(N/N=C/c1cc2c3c(c1O)CCCN3CCC2)c1ccccc1O the results were GoLoco inh red 28µM*, TR SRC2 fluor cs -2%, CXXC DNA block -13%, TRb-SRC2 inh -8% and Menin MLL FP TR inconclusive.
Screening CN(Cc1ccccc1)S(=O)(=O)c1cc(Br)cc2c1N(C(=O)C1CC1)CC2 returned TR SRC2 fluor cs 0% and TRb-SRC2 inh 6%.
`CC(C)CCCCOC(=O)c1ccccc1C(=O)OCCCCC(C)C` gave TR SRC2 fluor cs -3%[201 µM] and TRb-SRC2 inh 1%[201 µM].
`Cc1[nH]n(-c2ccccc2)c(=S)c1C=Nc1ccc([N+](=O)[O-])cc1` gave GoLoco inh red 13µM*, TR SRC2 fluor cs 1%, CXXC DNA block -4%, TRb-SRC2 inh -2%, Menin MLL FP TR -27% and Menin-MLL FL inh 5.
For Cc1ccc(-n2c(CCC(=O)O)ccc2-c2cccs2)cc1Cl the results were TR SRC2 fluor cs -1% and TRb-SRC2 inh 4%.
Oc1cc2c(cc1O)[C@@H]1c3ccc(O)c(O)c3OC[C@]1(O)C2 was read as GoLoco inh red -38%, TR SRC2 fluor cs -2%, TRb-SRC2 inh 3%, Menin MLL FP TR -6% and Menin-MLL FL inh 0.
CCOC(=O)c1ccccc1C was read as TR SRC2 fluor cs -4%[201 µM] and TRb-SRC2 inh 7%[201 µM].
For C=C(NCc1ccccc1)c1ccccc1O the results were TR SRC2 fluor cs -2%, CXXC DNA block 14%, TRb-SRC2 inh 3%, Menin MLL FP TR -9% and Menin-MLL FL inh 2.
For Fc1ccc(-c2noc3ncnc(N4CCCCC4)c23)cc1 the results were TR SRC2 fluor cs 89µM*[quencher] and TRb-SRC2 inh -24%.
